Measured values taken from PubChem BioAssay (NCI).
The panel holds about 79,000 compounds, 15% with a hit somewhere; the sample as a whole holds those more often. Active and inactive are the calls of the source. Rule as the data show it: active = growth inhibition above about 70%; inactive = the rest.

Columns and labels:
[1] = NCI Yeast Anticancer Drug Screen. Data for the rad50 strain (AID 155);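 also: 0% = growth of vehicle-only cultures of the same strain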; conditions: S. cerevisiae rad50 strain growth inhibition, hits give high values
Summary of the method: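 Readout: growth inhibition relative to vehicle-treated cultures. Compound exposure was carried out in a genetically defined yeast strain deficient in DNA damage repair.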

[2] = NCI Yeast Anticancer Drug Screen. Data for the mec2-1 strain (AID 157); conditions: S. cerevisiae mec2-1 strain, hits give high values
Summary of the method: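 Compounds were applied to mec2-1 yeast cells. Their growth was then compared with that of vehicle-treated cultures to give growth inhibition.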

[3] = NCI Yeast Anticancer Drug Screen. Data for the sgs1 mgt1 strain (AID 161);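 also: 0% = growth of cultures given vehicle only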; conditions: S. cerevisiae sgs1 mgt1 strain, hits give high values
Summary of the method: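 This yeast growth screen uses a strain with defined DNA-repair lesions; compound-treated growth is compared with vehicle-treated growth.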

[4] = NCI Yeast Anticancer Drug Screen. Data for the cln2 rad14 strain (AID 165);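 also: 0% = growth equal to vehicle treated cultures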; conditions: S. cerevisiae cln2 rad14 strain, hits give high values
Summary of the method: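 Strain: cln2 rad14 yeast, altered in cell cycle control and DNA damage repair. Read-out: growth inhibition vs vehicle.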

[5] = NCI Yeast Anticancer Drug Screen. Data for the bub3 strain (AID 167); conditions: S. cerevisiae bub3 mutant strain, hits give high values
Summary of the method: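 Readout: yeast growth inhibition, expressed relative to vehicle-only wells. The test organism is a mutant strain from a panel with lesions in DNA repair or checkpoint genes.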

[6] = NCI Yeast Anticancer Drug Screen. Data for the mlh1 rad18 strain (AID 175); conditions: S. cerevisiae mlh1 rad18 strain growth inhibition, hits give high values
Summary of the method: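 A repair-deficient yeast strain is exposed to test compound, and growth is scored relative to vehicle-treated controls.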

[7] = at 5.0 µM (retest, dose inferred, filed as 0.5)
[8] = at 50.0 µM (retest, dose inferred, filed as 5.0)

Measured: growth inhibition

CSCSCC(CO)NC(=O)/C=C/c1c(C)[nH]c(=O)[nH]c1=O (configuration not stated)
inactive: [1]; [7] -2% | [1]; [8] 0% | [2]; [7] 1% | [2]; [8] 7% | [3]; [7] 1% | [3]; [8] 4% | [4]; [7] -3% | [4]; [8] -11% | [5]; [7] 3% | [5]; [8] 21% | [6]; [7] 3% | [6]; [8] 8%
active: [1]; at 50.0 µM 92.5% | [2]; at 50.0 µM 94.2% | [3]; at 50.0 µM 93.8% | [4]; at 50.0 µM 92.2% | [5]; at 50.0 µM 92.8% | [6]; at 50.0 µM 92.9%

Nc1nc(-c2ccccc2)cc(-c2ccccc2O)n1
inactive: [1]; [7] 7% | [1]; [8] -1% | [1]; at 50.0 µM 40.8% | [2]; [7] 0% | [2]; [8] 15% | [2]; at 50.0 µM 20.5% | [3]; [7] 12% | [3]; [8] 19% | [3]; at 50.0 µM 62.6% | [4]; [7] 13% | [4]; [8] 9% | [4]; at 50.0 µM 69.2% | [5]; [7] 9% | [5]; [8] 23% | [5]; at 50.0 µM 26.1% | [6]; [7] 8% | [6]; [8] 11% | [6]; at 50.0 µM 67.7%

CC(C)(C)NCc1cc(C(C)(C)C)cc(-c2ccc(Cl)cc2)c1O
active: [1]; [8] 92% | [1]; at 50.0 µM 84.8% | [2]; [8] 91% | [2]; at 50.0 µM 88.4% | [3]; [8] 88% | [3]; at 50.0 µM 86.5% | [4]; at 50.0 µM 76.8% | [5]; [8] 91% | [5]; at 50.0 µM 83.9% | [6]; [8] 93% | [6]; at 50.0 µM 84.6%
inactive: [1]; [7] 26% | [2]; [7] 13% | [3]; [7] 7% | [4]; [7] 44% | [4]; [8] 55% | [5]; [7] 12% | [6]; [7] 25%

CC([C@H]1CCC2C3CCC4CC5(CC[C@]4(C)C3CC[C@@]21C)c1ccccc1C(=O)N5C)N(C)C (some centres not stated)
active: [1]; [8] 81% | [1]; at 50.0 µM 83.3% | [2]; at 50.0 µM 89.4% | [3]; [8] 87% | [3]; at 50.0 µM 89.6% | [4]; [8] 85% | [4]; at 50.0 µM 73.3% | [5]; [8] 83% | [5]; at 50.0 µM 86.5% | [6]; [8] 84% | [6]; at 50.0 µM 78.2%
inactive: [1]; [7] -11% | [2]; [7] -11% | [2]; [8] 55% | [3]; [7] 11% | [4]; [7] 14% | [5]; [7] 6% | [6]; [7] 18%

c1ccc2c(c1)C[N+]1(CCCCCCC1)C2
active: [1]; at 50.0 µM 74.2% | [2]; at 50.0 µM 72.7% | [3]; [8] 77% | [6]; [8] 88%
inactive: [1]; [7] 19% | [1]; [8] 51% | [2]; [7] 6% | [2]; [8] 64% | [3]; [7] -2% | [3]; at 50.0 µM 69.9% | [4]; [7] -14% | [4]; [8] 25% | [4]; at 50.0 µM 53.6% | [5]; [7] -3% | [5]; [8] 36% | [5]; at 50.0 µM 58.9% | [6]; [7] 6% | [6]; at 50.0 µM 65.8%

c1ccc([CH2][Sn]([CH2]c2ccccc2)([S]c2cccc3cccnc23)[S]c2cccc3cccnc23)cc1
inactive: [1]; [7] 67% | [1]; [8] 24% | [2]; [7] 61% | [2]; [8] 18% | [3]; [7] 65% | [3]; [8] 59% | [4]; [7] 17% | [4]; [8] -5% | [5]; [7] 61% | [5]; [8] 30% | [6]; [7] 46% | [6]; [8] 16%
active: [1]; at 50.0 µM 94.2% | [2]; at 50.0 µM 92.5% | [3]; at 50.0 µM 89.6% | [4]; at 50.0 µM 84.5% | [5]; at 50.0 µM 93% | [6]; at 50.0 µM 93.5%

Nc1ccc(O)c2ccccc12
active: [1]; [8] 80% | [1]; at 50.0 µM 85.5% | [2]; [8] 83% | [5]; [8] 93% | [5]; at 50.0 µM 87.2% | [6]; [8] 90% | [6]; at 50.0 µM 91%
inactive: [1]; [7] 19% | [2]; [7] -4% | [2]; at 50.0 µM 63.8% | [3]; [7] 7% | [3]; [8] 63% | [3]; at 50.0 µM 68.3% | [4]; [7] -10% | [4]; [8] 8% | [4]; at 50.0 µM 10.1% | [5]; [7] 7% | [6]; [7] 11%

c1ccc(CCC2=Nc3ccccc3CO2)cc1
inactive: [1]; [7] -160% | [1]; [8] -155% | [1]; at 50.0 µM 7.75% | [2]; [7] -48% | [2]; [8] -56% | [2]; at 50.0 µM -6.5% | [3]; [7] -64% | [3]; [8] -63% | [3]; at 50.0 µM 12.2% | [4]; [7] -67% | [4]; [8] -87% | [4]; at 50.0 µM 13.3% | [5]; [7] -68% | [5]; [8] -69% | [5]; at 50.0 µM -18.7% | [6]; [7] -126% | [6]; [8] -124% | [6]; at 50.0 µM -8.4%

CC1(C(Cl)(Cl)Cl)C=CC(=NO)C=C1 (configuration not stated)
active: [3]; at 50.0 µM 70.8%
inactive: [1]; [7] 1% | [1]; [8] 28% | [1]; at 50.0 µM 65.8% | [2]; [7] 2% | [2]; [8] 34% | [2]; at 50.0 µM 21.4% | [3]; [7] 1% | [3]; [8] 44% | [4]; [7] 3% | [4]; [8] 26% | [4]; at 50.0 µM 30.1% | [5]; [7] -4% | [5]; [8] 29% | [5]; at 50.0 µM 18.7% | [6]; [7] -4% | [6]; [8] 34% | [6]; at 50.0 µM 54.1%
